# Measurements: the supplement of paper PMC10849652
# The full data set covers some 8,800 targets. This sample favours those with a hit. About 0.5% of all pairs of compound and target were hits. Values without a mark were called inactive.
# Assays:
# Assay in all cases: log2 fold change, soluble protein after heating vs DMSO (PISA); higher = thermal stabilisation; K562 lysate, 10 uM; active = over 0.2 and 3.5 SD of the protein, either way, in both replicates (recomputed)
# ibrutinib = compound: C=CC(=O)N1CCC[C@@H](n2nc(-c3ccc(Oc4ccccc4)cc3)c3c(N)ncnc32)C1 [ibrutinib]
# Method in brief: (§1)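 K562 pellets were dounce-homogenised in PBS pH 7.4 containing 1 mM MgCl2, and the crude extract, at 1 mg/mL protein, was exposed to 10 μM compound for 30 min. Aliquots were heated for 3 min across 48°C-58°C, pooled, brought to 0.5% NP-40 at 4°C and spun at 21,000xg for 90 min, with the supernatant taken as soluble protein. TMTpro 16plex LC-MS/MS with equalised channel sums quantified that protein. Values are log-two fold changes in thermal stability relative to solvent controls, taken from duplicates.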
# [1] = compound: CC(=O)c1cnc2ccc(-c3cc(Cl)c(O)c(Cl)c3)nc2c1N[C@H]1CC[C@H](CN(C)C)CC1
# Method in brief: as §1
# ralimetinib = compound: CC(C)(C)Cn1c(N)nc2ccc(-c3[nH]c(C(C)(C)C)nc3-c3ccc(F)cc3)nc21 [ralimetinib]
# Method in brief: as §1
# [2] = compound: CC(C)(O)CC(=O)NCCn1ccc2ncnc(Nc3ccc(Oc4cccc(C(F)(F)F)c4)c(Cl)c3)c21
# Method in brief: as §1
# [3] = compound: CC(C)C1=C2N=C(C=C(N2N=C1)NCC3=CC=CC=C3)NCCCCCCN
# Method in brief: as §1
# [4] = compound: CC1=C(C(CC(=O)N1)C2=CC=C(C=C2)C(F)(F)F)C(=O)NC3=C(C=C4C(=C3)C=NN4)F
# Method in brief: as §1
# [5] = compound: CC1=C(C2=C(C=C1)C(=O)C3=CC=CC=C3N2CCCN)C
# Method in brief: as §1
# [6] = compound: CC1=C(C=C(C=C1)NC(=O)C2=CC(=CC=C2)C(C)(C)C#N)NC3=CC4=C(C=C3)N=CN(C4=O)C
# Method in brief: as §1
# [7] = compound: CC1=C(C=C(C=C1)NC(=O)C2=CC(=CC=C2)N(C)C)NC(=O)C3=CC=C(C=C3)O
# Method in brief: as §1
# [8] = compound: CC1=CC=C(C=C1)SC2=C3C=C(SC3=CN=C2)C(=O)N
# Method in brief: as §1
# UniProt Q00535, sequence (Q00535 whole entry, looked up): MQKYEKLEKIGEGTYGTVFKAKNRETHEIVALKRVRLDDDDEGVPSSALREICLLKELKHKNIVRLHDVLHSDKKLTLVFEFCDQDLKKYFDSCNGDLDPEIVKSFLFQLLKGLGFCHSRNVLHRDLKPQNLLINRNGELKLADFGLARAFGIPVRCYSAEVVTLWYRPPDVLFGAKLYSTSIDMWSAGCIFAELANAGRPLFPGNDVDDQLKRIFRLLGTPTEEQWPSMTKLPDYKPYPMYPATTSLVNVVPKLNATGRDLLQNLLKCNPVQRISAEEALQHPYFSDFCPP
# UniProt Q8WYN0, sequence (Q8WYN0 whole entry, looked up): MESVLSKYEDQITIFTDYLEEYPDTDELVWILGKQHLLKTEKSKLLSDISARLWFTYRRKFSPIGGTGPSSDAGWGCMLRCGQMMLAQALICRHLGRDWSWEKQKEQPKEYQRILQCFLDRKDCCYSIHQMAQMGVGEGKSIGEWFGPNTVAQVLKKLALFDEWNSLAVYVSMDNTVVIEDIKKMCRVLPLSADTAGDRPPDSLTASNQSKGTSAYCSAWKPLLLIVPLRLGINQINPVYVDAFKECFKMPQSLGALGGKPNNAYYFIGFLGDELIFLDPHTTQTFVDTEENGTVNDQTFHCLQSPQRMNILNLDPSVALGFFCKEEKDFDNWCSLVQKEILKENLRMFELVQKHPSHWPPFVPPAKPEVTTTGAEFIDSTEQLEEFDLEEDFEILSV
# UniProt P04632, sequence (P04632 whole entry, looked up): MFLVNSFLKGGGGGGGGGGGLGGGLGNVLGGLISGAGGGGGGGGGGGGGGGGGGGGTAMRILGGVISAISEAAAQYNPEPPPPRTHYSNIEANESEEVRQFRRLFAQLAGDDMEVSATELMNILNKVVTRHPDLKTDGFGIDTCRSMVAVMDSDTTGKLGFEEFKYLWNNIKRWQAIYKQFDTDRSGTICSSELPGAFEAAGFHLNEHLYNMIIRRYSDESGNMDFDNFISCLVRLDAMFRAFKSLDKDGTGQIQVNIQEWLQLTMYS
# UniProt O75081, sequence (O75081 whole entry, looked up): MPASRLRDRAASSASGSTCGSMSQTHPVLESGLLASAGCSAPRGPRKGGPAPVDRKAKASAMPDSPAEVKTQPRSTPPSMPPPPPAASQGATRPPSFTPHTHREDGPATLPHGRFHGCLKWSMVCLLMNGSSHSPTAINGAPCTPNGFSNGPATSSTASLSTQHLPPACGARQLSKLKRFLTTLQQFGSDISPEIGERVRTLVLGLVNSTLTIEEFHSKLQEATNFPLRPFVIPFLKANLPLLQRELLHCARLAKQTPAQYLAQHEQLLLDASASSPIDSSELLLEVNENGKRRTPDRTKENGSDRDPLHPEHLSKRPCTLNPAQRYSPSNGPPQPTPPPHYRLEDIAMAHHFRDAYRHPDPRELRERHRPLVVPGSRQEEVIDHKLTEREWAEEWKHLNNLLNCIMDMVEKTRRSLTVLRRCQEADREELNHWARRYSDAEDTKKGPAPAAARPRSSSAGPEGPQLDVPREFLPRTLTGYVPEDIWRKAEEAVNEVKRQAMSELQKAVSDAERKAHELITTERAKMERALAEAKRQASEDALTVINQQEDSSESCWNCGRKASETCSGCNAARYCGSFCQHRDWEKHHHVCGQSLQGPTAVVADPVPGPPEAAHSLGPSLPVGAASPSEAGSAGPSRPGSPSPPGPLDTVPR
# UniProt Q8TCD1, sequence (Q8TCD1 whole entry, looked up): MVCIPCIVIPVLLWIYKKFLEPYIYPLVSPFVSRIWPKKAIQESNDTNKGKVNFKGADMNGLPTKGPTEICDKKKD
# UniProt P40227, sequence (P40227 whole entry, looked up): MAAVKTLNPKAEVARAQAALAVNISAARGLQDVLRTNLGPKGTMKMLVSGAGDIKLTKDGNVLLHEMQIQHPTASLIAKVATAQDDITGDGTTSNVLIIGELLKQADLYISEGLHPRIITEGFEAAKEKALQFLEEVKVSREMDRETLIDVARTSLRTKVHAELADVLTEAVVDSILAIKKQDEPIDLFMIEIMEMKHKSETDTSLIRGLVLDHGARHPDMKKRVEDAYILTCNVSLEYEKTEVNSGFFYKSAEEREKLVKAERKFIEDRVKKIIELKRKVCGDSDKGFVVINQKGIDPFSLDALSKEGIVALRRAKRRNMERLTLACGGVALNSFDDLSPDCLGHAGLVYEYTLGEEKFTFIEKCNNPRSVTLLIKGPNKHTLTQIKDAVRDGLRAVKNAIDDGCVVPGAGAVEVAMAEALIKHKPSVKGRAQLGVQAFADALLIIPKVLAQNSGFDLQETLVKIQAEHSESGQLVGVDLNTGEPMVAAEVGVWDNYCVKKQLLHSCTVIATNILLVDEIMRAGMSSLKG
# UniProt O95067, sequence (O95067 whole entry, looked up): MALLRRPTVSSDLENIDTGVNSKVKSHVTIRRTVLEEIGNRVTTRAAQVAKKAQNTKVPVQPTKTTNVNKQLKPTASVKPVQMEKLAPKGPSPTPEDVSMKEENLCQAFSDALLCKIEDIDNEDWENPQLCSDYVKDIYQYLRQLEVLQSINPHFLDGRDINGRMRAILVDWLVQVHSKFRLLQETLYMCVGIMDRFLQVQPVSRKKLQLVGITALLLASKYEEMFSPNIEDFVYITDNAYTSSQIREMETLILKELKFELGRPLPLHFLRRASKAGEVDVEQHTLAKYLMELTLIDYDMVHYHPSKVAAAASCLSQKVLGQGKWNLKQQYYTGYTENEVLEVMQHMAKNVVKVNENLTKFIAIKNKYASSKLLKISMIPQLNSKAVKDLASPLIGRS
# UniProt O43861, sequence (O43861 whole entry, looked up): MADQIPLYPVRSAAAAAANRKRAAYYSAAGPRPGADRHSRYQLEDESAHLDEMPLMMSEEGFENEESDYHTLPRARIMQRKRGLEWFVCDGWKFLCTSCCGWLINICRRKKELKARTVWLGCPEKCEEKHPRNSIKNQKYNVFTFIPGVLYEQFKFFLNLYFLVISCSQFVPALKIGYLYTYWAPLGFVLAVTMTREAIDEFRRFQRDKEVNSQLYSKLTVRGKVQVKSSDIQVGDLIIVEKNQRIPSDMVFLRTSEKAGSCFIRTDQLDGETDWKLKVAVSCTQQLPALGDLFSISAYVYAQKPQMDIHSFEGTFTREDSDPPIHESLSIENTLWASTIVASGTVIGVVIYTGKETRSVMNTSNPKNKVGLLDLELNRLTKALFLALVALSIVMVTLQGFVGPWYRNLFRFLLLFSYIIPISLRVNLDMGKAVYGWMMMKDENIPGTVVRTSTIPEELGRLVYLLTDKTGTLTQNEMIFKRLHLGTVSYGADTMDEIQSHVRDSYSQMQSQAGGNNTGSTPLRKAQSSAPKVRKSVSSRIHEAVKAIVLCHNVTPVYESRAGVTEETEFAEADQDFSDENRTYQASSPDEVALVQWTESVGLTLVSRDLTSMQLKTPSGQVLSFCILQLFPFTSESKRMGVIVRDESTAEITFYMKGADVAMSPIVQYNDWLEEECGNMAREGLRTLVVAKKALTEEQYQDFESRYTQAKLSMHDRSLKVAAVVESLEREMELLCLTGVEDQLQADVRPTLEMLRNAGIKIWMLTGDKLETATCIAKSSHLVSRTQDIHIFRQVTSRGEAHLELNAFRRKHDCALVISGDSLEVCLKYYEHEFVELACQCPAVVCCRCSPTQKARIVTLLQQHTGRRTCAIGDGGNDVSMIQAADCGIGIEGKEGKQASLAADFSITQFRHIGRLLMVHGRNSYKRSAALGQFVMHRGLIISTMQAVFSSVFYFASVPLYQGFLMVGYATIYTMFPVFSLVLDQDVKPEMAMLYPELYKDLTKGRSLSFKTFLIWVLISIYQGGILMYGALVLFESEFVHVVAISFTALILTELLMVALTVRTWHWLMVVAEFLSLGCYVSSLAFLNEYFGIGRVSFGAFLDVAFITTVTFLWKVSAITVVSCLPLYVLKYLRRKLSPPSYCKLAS
# UniProt Q8N163, sequence (Q8N163 whole entry, looked up): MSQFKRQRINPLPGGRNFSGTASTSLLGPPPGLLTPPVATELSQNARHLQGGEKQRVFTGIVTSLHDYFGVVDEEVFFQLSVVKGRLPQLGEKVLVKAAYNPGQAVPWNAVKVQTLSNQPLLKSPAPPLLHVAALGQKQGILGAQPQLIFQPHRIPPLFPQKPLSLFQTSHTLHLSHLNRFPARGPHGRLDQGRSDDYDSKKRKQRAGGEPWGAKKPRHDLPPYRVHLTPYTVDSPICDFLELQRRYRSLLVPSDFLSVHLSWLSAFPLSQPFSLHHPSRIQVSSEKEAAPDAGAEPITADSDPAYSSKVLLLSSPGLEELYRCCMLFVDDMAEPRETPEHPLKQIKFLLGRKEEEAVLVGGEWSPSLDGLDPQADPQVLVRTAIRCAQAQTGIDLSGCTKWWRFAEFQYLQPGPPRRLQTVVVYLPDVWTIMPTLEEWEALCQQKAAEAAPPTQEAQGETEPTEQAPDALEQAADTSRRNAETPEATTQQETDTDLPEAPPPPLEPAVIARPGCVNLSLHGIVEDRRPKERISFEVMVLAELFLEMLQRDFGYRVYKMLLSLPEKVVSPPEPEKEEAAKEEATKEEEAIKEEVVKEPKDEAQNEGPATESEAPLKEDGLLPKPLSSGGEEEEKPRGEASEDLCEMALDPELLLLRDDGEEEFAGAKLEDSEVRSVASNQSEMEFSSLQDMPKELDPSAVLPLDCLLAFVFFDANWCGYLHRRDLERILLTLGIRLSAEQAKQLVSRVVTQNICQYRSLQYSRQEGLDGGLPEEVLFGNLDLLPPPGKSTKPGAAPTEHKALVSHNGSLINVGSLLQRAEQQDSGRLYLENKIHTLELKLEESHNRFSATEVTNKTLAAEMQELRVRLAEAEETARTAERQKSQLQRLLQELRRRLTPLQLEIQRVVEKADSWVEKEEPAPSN
# UniProt Q9Y2V0, sequence (Q9Y2V0 whole entry, looked up): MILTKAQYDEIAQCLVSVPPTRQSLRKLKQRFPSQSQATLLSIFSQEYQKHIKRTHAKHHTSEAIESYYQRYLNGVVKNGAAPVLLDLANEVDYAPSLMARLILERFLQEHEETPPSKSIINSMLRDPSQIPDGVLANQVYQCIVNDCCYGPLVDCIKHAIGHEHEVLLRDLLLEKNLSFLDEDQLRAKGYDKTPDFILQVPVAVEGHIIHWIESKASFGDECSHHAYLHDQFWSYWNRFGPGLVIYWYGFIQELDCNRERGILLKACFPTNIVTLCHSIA
Target,log2 fold change (ibrutinib),log2 fold change [1],log2 fold change (ralimetinib),log2 fold change [2],log2 fold change [3],log2 fold change [4],log2 fold change [5],log2 fold change [6],log2 fold change [7],log2 fold change [8]
CDC42EP4 (UniProt Q9H3Q1),0.07,-0.014,0.034,-0.006,0.01,0.024,0.026,0.155,-0.018,-0.035
CBFA2T3 (UniProt O75081),0.005,0.016,0.019,-0.005,-0.013,-0.001,0.003,-0.016,0.022,-0.005
CASC4 (UniProt Q6P4E1),0.001,-0.032,-0.029,-0.008,-0.012,-0.055,0.057,-0.016,0.029,-0.036
CCAR2 (UniProt Q8N163),0.025,-0.019,0.012,-0.006,-0.018,0,0.01,0.003,0.015,-0.005
C9orf72 (UniProt Q96LT7),-0.079,-0.004,-0.011,-0.021,0.025,-0.066,0.014,-0.003,-0.023,0.038
CELF2 isoform 3 (UniProt O95319),-0.016,0.062,-0.019,-0.015,0.001,0.025,0.01,-0.413 (active),0.018,0.014
ATP2B4 (UniProt P23634),0.06,-0.026,-0.056,-0.029,-0.018,0.033,-0.034,0.089,0.051,-0.003
CDK11B (UniProt P21127),-0.008,0.438 (active),0.028,0.034,0.01,-0.027,-0.011,0,0.01,0.003
CCT6A (UniProt P40227),0.017,-0.005,-0.007,0.022,-0.013,-0.014,0.003,-0.016,-0.014,0.018
ATP9B (UniProt O43861),-0.156,0.08,-0.044,-0.053,-0.021,0.225,0.049,0,0.079,-0.054
CDC45 isoform 3 (UniProt O75419),0.034,0.045,0.014,0.021,-0.005,0.036,-0.006,-0.032,0.031,-0.004
CDK13 (UniProt Q14004),-0.038,0.271 (active),0.031,0.141,-0.056,-0.039,0.041,-0.104,-0.028,-0.022
CES2 isoform 4 (UniProt O00748),0.431 (active),-0.048,-0.031,0.057,-0.004,0.202,-0.128,0.079,-0.019,-0.025
C18orf32 (UniProt Q8TCD1),0.069,-0.014,0.053,-0.048,-0.069,-0.078,-0.021,0.074,-0.056,0.032
CAMK1 (UniProt Q14012),0.017,0.009,0.004,-0.144,-0.017,-0.034,-0.003,0.016,-0.027,0.008
CCDC186 (UniProt Q7Z3E2),0.024,-0.025,-0.001,-0.056,-0.086,0.006,0.021,-0.016,0,-0.023

Target,log2 fold change (ibrutinib),log2 fold change [1],log2 fold change (ralimetinib),log2 fold change [2],log2 fold change [3],log2 fold change [4],log2 fold change [5],log2 fold change [6],log2 fold change [7],log2 fold change [8]
ATG4A (UniProt Q8WYN0),0.032,-0.006,0.011,-0.051,-0.055,-0.006,-0.004,0.053,0.021,-0.014
CDK5 (UniProt Q00535),0.015,0.53 (active),0.004,-0.023,-0.032,-0.034,-0.006,-0.052,0.023,-0.058
CAPNS1 (UniProt P04632),0.076,0.002,0.035,-0.007,-0.015,0.006,0.053,0,-0.025,0.01
CDKN2AIP (UniProt Q9NXV6),-0.003,-0.038,-0.013,0.029,-0.04,-0.009,0.03,0.004,-0.019,-0.009
CEP120 (UniProt Q8N960),-0.02,-0.061,-0.076,-0.132,0.001,-0.174,-0.224,-0.015,0.001,-0.085
CALM2 (UniProt P0DP24),0.262,0.004,-0.014,-0.238,-0.07,-0.044,-0.101,-0.013,-0.099,0.004
ATG13 isoform 2 (UniProt O75143),0.01,0.011,-0.003,-0.018,0.004,0,-0.006,0.048,-0.024,0.016
CASP7 isoform 3 (UniProt P55210),0,0.125,-0.118,-0.012,-0.123,-0.029,-0.161,0.043,-0.124,-0.052
CDC123 (UniProt O75794),0.025,0.022,0.06,0.008,0.027,0.045,0.016,-0.071,0.031,0.003
C15orf41 (UniProt Q9Y2V0),-0.028,-0.013,-0.018,-0.029,0.063,0.006,0.045,0.023,0.13,-0.106
CCNB2 (UniProt O95067),-0.062,0.358 (active),0.028,-0.028,0.023,-0.011,0.017,0.022,0.037,-0.079
CFDP1 (UniProt Q9UEE9),0.032,0.014,0.051,-0.015,-0.052,-0.014,-0.027,0.021,0.027,-0.012
C16orf70 (UniProt Q9BSU1),-0.048,-0.011,0.034,0.031,-0.068,–,-0.043,0,0.058,-0.024
CDKN1B (UniProt P46527),0.141,0.013,0.037,0.069,-0.037,–,-0.053,-0.325,-0.019,0.017
BRD3 (UniProt Q15059),-0.011,0.04,–,–,0.095,-0.054,-0.033,0.059,–,-0.074
